Test results from the supplement of paper PMC4466140.

Assays:
Assay in all cases: SPOT peptide array binding signal intensity (averaged, normalized) (arbitrary units (background-subtracted, floor 0; scale differs between SH3 domains)); higher = stronger binding of the SH3 domain to the peptide
AgAbp1 = target: AgAbp1
In short: (§1)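 Binding signal is given in arbitrary units that differ between domains and is the normalized, background-subtracted spot intensity averaged across replicates. Each GST-SH3 fusion from one of four yeast species was made in E. coli BL21(DE3), purified on glutathione Sepharose and incubated at 10 μg/ml overnight at 4°C on cellulose-bound synthetic 15-mer peptides in which cysteines were replaced by serines. Detection used anti-GST antibody, an HRP anti-mouse secondary and luminol, followed by imaging and Genespotter quantification.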

AgBbc1 = target: AgBbc1
In short: as §1

AgBem1-D1 = target: AgBem1-D1
In short: as §1

AgBzz1-D1 = target: AgBzz1-D1
In short: as §1

AgBzz1-D2 = target: AgBzz1-D2
In short: as §1

AgCyk3 = target: AgCyk3
In short: as §1

AgFus1 = target: AgFus1
In short: as §1

AgHof1 = target: AgHof1
In short: as §1

AgHse1 = target: AgHse1
In short: as §1

AgLsb1 = target: AgLsb1
In short: as §1

AgLsb4 = target: AgLsb4
In short: as §1

AgMyo5 = target: AgMyo5
In short: as §1

AgNbp2 = target: AgNbp2
In short: as §1

AgRvs167 = target: AgRvs167
In short: as §1

AgSho1 = target: AgSho1
In short: as §1

AgSla1-D1-D2 = target: AgSla1-D1-D2
In short: as §1

AgSla1-D3 = target: AgSla1-D3
In short: as §1

CaAbp1-D1 = target: CaAbp1-D1
In short: as §1

CaAbp1-D2 = target: CaAbp1-D2
In short: as §1

CaBbc1 = target: CaBbc1
In short: as §1

CaBem1-D1 = target: CaBem1-D1
In short: as §1

CaBzz1-D1 = target: CaBzz1-D1
In short: as §1

CaBzz1-D2 = target: CaBzz1-D2
In short: as §1

CaCyk3 = target: CaCyk3
In short: as §1

CaFus1 = target: CaFus1
In short: as §1

CaHof1 = target: CaHof1
In short: as §1

CaHse1 = target: CaHse1
In short: as §1

CaLsb1 = target: CaLsb1
In short: as §1

CaLsb4 = target: CaLsb4
In short: as §1

CaMyo5 = target: CaMyo5
In short: as §1

CaNbp2 = target: CaNbp2
In short: as §1

CaRvs167 = target: CaRvs167
In short: as §1

CaRvs167-3 = target: CaRvs167-3
In short: as §1

CaSho1 = target: CaSho1
In short: as §1

CaSla1-D1-D2 = target: CaSla1-D1-D2
In short: as §1

CaSla1-D3 = target: CaSla1-D3
In short: as §1

ScAbp1 = target: ScAbp1
In short: as §1

ScBbc1 = target: ScBbc1
In short: as §1

ScBem1-D1 = target: ScBem1-D1
In short: as §1

ScBzz1-D1 = target: ScBzz1-D1
In short: as §1

ScBzz1-D2 = target: ScBzz1-D2
In short: as §1

ScCyk3 = target: ScCyk3
In short: as §1

ScFus1 = target: ScFus1
In short: as §1

ScHof1 = target: ScHof1
In short: as §1

ScHse1 = target: ScHse1
In short: as §1

ScLsb1 = target: ScLsb1
In short: as §1

ScLsb2 = target: ScLsb2
In short: as §1

ScLsb3 = target: ScLsb3
In short: as §1

ScLsb4 = target: ScLsb4
In short: as §1

ScMyo3 = target: ScMyo3
In short: as §1

ScMyo5 = target: ScMyo5
In short: as §1

ScNbp2 = target: ScNbp2
In short: as §1

ScPex13 = target: ScPex13
In short: as §1

ScRvs167 = target: ScRvs167
In short: as §1

ScSho1 = target: ScSho1
In short: as §1

ScSla1-D1-D2 = target: ScSla1-D1-D2
In short: as §1

ScSla1-D3 = target: ScSla1-D3
In short: as §1

SpAbp1-D1 = target: SpAbp1-D1
In short: as §1

SpBbc1 = target: SpBbc1
In short: as §1

SpBzz1-D1 = target: SpBzz1-D1
In short: as §1

SpBzz1-D2 = target: SpBzz1-D2
In short: as §1

SpCyk3 = target: SpCyk3
In short: as §1

SpHof1 = target: SpHof1
In short: as §1

SpHof1-2 = target: SpHof1-2
In short: as §1

SpHof1-3 = target: SpHof1-3
In short: as §1

SpHse1 = target: SpHse1
In short: as §1

SpLsb1 = target: SpLsb1
In short: as §1

SpLsb4 = target: SpLsb4
In short: as §1

SpMyo1 = target: SpMyo1
In short: as §1

SpNbp2 = target: SpNbp2
In short: as §1

SpPex13 = target: SpPex13
In short: as §1

SpRvs167 = target: SpRvs167
In short: as §1

SpSla1-D1-D2 = target: SpSla1-D1-D2
In short: as §1

SpSla1-D3 = target: SpSla1-D3
In short: as §1

B1: unnamed (peptide)
chain: YLTRPLPSTPNEDSR
AgAbp1
  SPOT peptide array binding signal intensity: 7
AgBbc1
  SPOT peptide array binding signal intensity: 39.5
AgBem1-D1
  SPOT peptide array binding signal intensity: ≤ 0
AgBzz1-D1
  SPOT peptide array binding signal intensity: 17.5
AgBzz1-D2
  SPOT peptide array binding signal intensity: ≤ 0
AgCyk3
  SPOT peptide array binding signal intensity: 42
AgFus1
  SPOT peptide array binding signal intensity: ≤ 0
AgHof1
  SPOT peptide array binding signal intensity: 13.2
AgHse1
  SPOT peptide array binding signal intensity: ≤ 0
AgLsb1
  SPOT peptide array binding signal intensity: 96
AgLsb4
  SPOT peptide array binding signal intensity: 853
AgMyo5
  SPOT peptide array binding signal intensity: 2.25
AgNbp2
  SPOT peptide array binding signal intensity: ≤ 0
AgRvs167
  SPOT peptide array binding signal intensity: 404
AgSho1
  SPOT peptide array binding signal intensity: 1790
AgSla1-D1-D2
  SPOT peptide array binding signal intensity: 1
AgSla1-D3
  SPOT peptide array binding signal intensity: ≤ 0
CaAbp1-D1
  SPOT peptide array binding signal intensity: 11
CaAbp1-D2
  SPOT peptide array binding signal intensity: 7
CaBbc1
  SPOT peptide array binding signal intensity: 134
CaBem1-D1
  SPOT peptide array binding signal intensity: ≤ 0
CaBzz1-D1
  SPOT peptide array binding signal intensity: 42
CaBzz1-D2
  SPOT peptide array binding signal intensity: 12.5
CaCyk3
  SPOT peptide array binding signal intensity: 8
CaFus1
  SPOT peptide array binding signal intensity: ≤ 0
CaHof1
  SPOT peptide array binding signal intensity: 69.8
CaHse1
  SPOT peptide array binding signal intensity: 28.5
CaLsb1
  SPOT peptide array binding signal intensity: ≤ 0
CaLsb4
  SPOT peptide array binding signal intensity: 406
CaMyo5
  SPOT peptide array binding signal intensity: ≤ 0
CaNbp2
  SPOT peptide array binding signal intensity: ≤ 0
CaRvs167
  SPOT peptide array binding signal intensity: 144
CaRvs167-3
  SPOT peptide array binding signal intensity: ≤ 0
CaSho1
  SPOT peptide array binding signal intensity: 1020
CaSla1-D1-D2
  SPOT peptide array binding signal intensity: ≤ 0
CaSla1-D3
  SPOT peptide array binding signal intensity: ≤ 0
ScAbp1
  SPOT peptide array binding signal intensity: 3.5
ScBbc1
  SPOT peptide array binding signal intensity: 5
ScBem1-D1
  SPOT peptide array binding signal intensity: ≤ 0
ScBzz1-D1
  SPOT peptide array binding signal intensity: 6.5
ScBzz1-D2
  SPOT peptide array binding signal intensity: 14
ScCyk3
  SPOT peptide array binding signal intensity: ≤ 0
ScFus1
  SPOT peptide array binding signal intensity: ≤ 0
ScHof1
  SPOT peptide array binding signal intensity: 9.5
ScHse1
  SPOT peptide array binding signal intensity: ≤ 0
ScLsb1
  SPOT peptide array binding signal intensity: 20
ScLsb2
  SPOT peptide array binding signal intensity: 2.5
ScLsb3
  SPOT peptide array binding signal intensity: 3260
ScLsb4
  SPOT peptide array binding signal intensity: 706
ScMyo3
  SPOT peptide array binding signal intensity: 3
ScMyo5
  SPOT peptide array binding signal intensity: ≤ 0
ScNbp2
  SPOT peptide array binding signal intensity: ≤ 0
ScPex13
  SPOT peptide array binding signal intensity: 992
ScRvs167
  SPOT peptide array binding signal intensity: 417
ScSho1
  SPOT peptide array binding signal intensity: 3780
ScSla1-D1-D2
  SPOT peptide array binding signal intensity: 17.5
ScSla1-D3
  SPOT peptide array binding signal intensity: 1
SpAbp1-D1
  SPOT peptide array binding signal intensity: ≤ 0
SpBbc1
  SPOT peptide array binding signal intensity: ≤ 0
SpBzz1-D1
  SPOT peptide array binding signal intensity: 74.5
SpBzz1-D2
  SPOT peptide array binding signal intensity: ≤ 0
SpCyk3
  SPOT peptide array binding signal intensity: 150
SpHof1
  SPOT peptide array binding signal intensity: 2260
SpHof1-2
  SPOT peptide array binding signal intensity: 1610
SpHof1-3
  SPOT peptide array binding signal intensity: 776
SpHse1
  SPOT peptide array binding signal intensity: 1.75
SpLsb1
  SPOT peptide array binding signal intensity: 1
SpLsb4
  SPOT peptide array binding signal intensity: 2190
SpMyo1
  SPOT peptide array binding signal intensity: 60.2
SpNbp2
  SPOT peptide array binding signal intensity: ≤ 0
SpPex13
  SPOT peptide array binding signal intensity: 1.5
SpRvs167
  SPOT peptide array binding signal intensity: 777
SpSla1-D1-D2
  SPOT peptide array binding signal intensity: 9
SpSla1-D3
  SPOT peptide array binding signal intensity: ≤ 0

B2: unnamed (peptide)
chain: KRNRLKILLPFLEQS
SpBzz1-D2
  SPOT peptide array binding signal intensity: ≤ 0
SpCyk3
  SPOT peptide array binding signal intensity: 3
SpHof1
  SPOT peptide array binding signal intensity: 142
SpHof1-2
  SPOT peptide array binding signal intensity: 14
SpHof1-3
  SPOT peptide array binding signal intensity: 624
SpHse1
  SPOT peptide array binding signal intensity: 1780
SpLsb1
  SPOT peptide array binding signal intensity: 1.5
SpLsb4
  SPOT peptide array binding signal intensity: 56
SpMyo1
  SPOT peptide array binding signal intensity: 5.5
SpNbp2
  SPOT peptide array binding signal intensity: 443
SpPex13
  SPOT peptide array binding signal intensity: 21
SpRvs167
  SPOT peptide array binding signal intensity: 7.5
SpSla1-D1-D2
  SPOT peptide array binding signal intensity: ≤ 0
SpSla1-D3
  SPOT peptide array binding signal intensity: 11

B3: unnamed (peptide)
chain: PSPSSSPPPIPKTAN
AgAbp1
  SPOT peptide array binding signal intensity: 6.5
AgBbc1
  SPOT peptide array binding signal intensity: 2.5
AgBem1-D1
  SPOT peptide array binding signal intensity: 5
AgBzz1-D1
  SPOT peptide array binding signal intensity: 2
AgBzz1-D2
  SPOT peptide array binding signal intensity: 22.5
AgCyk3
  SPOT peptide array binding signal intensity: 1
AgFus1
  SPOT peptide array binding signal intensity: 0.5
AgHof1
  SPOT peptide array binding signal intensity: ≤ 0
AgHse1
  SPOT peptide array binding signal intensity: 27
AgLsb1
  SPOT peptide array binding signal intensity: 1
AgLsb4
  SPOT peptide array binding signal intensity: ≤ 0
AgMyo5
  SPOT peptide array binding signal intensity: 1760
AgNbp2
  SPOT peptide array binding signal intensity: ≤ 0
AgRvs167
  SPOT peptide array binding signal intensity: 2.33
AgSho1
  SPOT peptide array binding signal intensity: 2.5
AgSla1-D1-D2
  SPOT peptide array binding signal intensity: 2.5
AgSla1-D3
  SPOT peptide array binding signal intensity: ≤ 0
CaAbp1-D1
  SPOT peptide array binding signal intensity: ≤ 0
CaAbp1-D2
  SPOT peptide array binding signal intensity: 9
CaBbc1
  SPOT peptide array binding signal intensity: 1
CaBem1-D1
  SPOT peptide array binding signal intensity: ≤ 0
CaBzz1-D1
  SPOT peptide array binding signal intensity: 112
CaBzz1-D2
  SPOT peptide array binding signal intensity: 15
CaCyk3
  SPOT peptide array binding signal intensity: 1
CaFus1
  SPOT peptide array binding signal intensity: 31.5
CaHof1
  SPOT peptide array binding signal intensity: ≤ 0
CaHse1
  SPOT peptide array binding signal intensity: ≤ 0
CaLsb1
  SPOT peptide array binding signal intensity: ≤ 0
CaLsb4
  SPOT peptide array binding signal intensity: 4.5
CaMyo5
  SPOT peptide array binding signal intensity: 386
